Values joined by “and” are separate entries in the source; they are usually repeats but may differ in a detail not shown here. Equal entries are not always repeated. Active and inactive are the calls of the source. The calls were made as follows: active = hit-call score of the fitted dose curve at least 0.9, where 1 is the maximum; inactive = score below 0.9.
Experiments:
[1] = ATG_PXRE_CIS: Attagene CIS-FACTORIAL HepG2 Assay for human Pregnane X Receptor Element (PXRE) (AID 2282957); settings: HepG2 Attagene CIS-FACTORIAL PXRE reporter, mRNA; actives raise or lower the signal
Outline: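 Transfect HepG2 with MRTUs (cis promoter elements); dose chemical, incubate 24 h; isolate RNA, RT with oligo(dT), PCR, 6-FAM label, HpaI cut, CE. Gain/loss fit vs DMSO.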

[2] = ATG_PPRE_CIS: Attagene CIS-FACTORIAL HepG2 Assay for human Peroxisome Proliferator-activated Response Element (PPRE) (AID 2282958); settings: HepG2 PPRE cis-element reporter, Attagene transcription factor profiling; actives raise or lower the signal
Outline: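 HepG2 cells transiently transfected with multiplexed cis-element reporter units measure endogenous transcription factor activity. After 24 h compound exposure, reporter mRNA is quantified by RT-PCR, 6-FAM labeling, HpaI digestion and capillary electrophoresis; bidirectional fits are made against DMSO baseline.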

[3] = ATG_RORE_CIS: Attagene CIS-FACTORIAL HepG2 Assay for human RAR-related Orphan Receptor Element (RORE) (AID 2282959); settings: HepG2 Attagene cis-factorial RORE reporter, mRNA; actives raise or lower the signal
Outline: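 HepG2 cells transiently transfected with multiple cis-element reporter transcription units, exposed to chemical for 24 h. Reporter mRNA quantified by RT-PCR, 6-FAM primer-extension labeling, HpaI digestion and capillary electrophoresis; bidirectional fit versus DMSO baseline.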

[4] = ATG_Sox_CIS: Attagene CIS-FACTORIAL HepG2 Assay for human SRY-box transcription factor (SOX) (AID 2282960); settings: HepG2 Attagene cis-factorial SOX reporter, mRNA; actives raise or lower the signal
Outline: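 HepG2 cells transiently transfected with cis-element-driven multiple reporter transcription units, dosed 24 h; reporter mRNA measured by RT-PCR, FAM labelling, HpaI digestion and capillary electrophoresis. Bidirectional fit versus DMSO baseline.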

[5] = target: Transcription factor Sp1 (Homo sapiens) (UniProt P08047); assay: ATG_Sp1_CIS: Attagene CIS-FACTORIAL HepG2 Assay for human Specificity Protein 1 (Sp1) (AID 2282961); settings: HepG2 Sp1 cis-reporter transcription, actives raise or lower the signal
Chain of Transcription factor Sp1 (Homo sapiens) (P08047 whole entry, looked up): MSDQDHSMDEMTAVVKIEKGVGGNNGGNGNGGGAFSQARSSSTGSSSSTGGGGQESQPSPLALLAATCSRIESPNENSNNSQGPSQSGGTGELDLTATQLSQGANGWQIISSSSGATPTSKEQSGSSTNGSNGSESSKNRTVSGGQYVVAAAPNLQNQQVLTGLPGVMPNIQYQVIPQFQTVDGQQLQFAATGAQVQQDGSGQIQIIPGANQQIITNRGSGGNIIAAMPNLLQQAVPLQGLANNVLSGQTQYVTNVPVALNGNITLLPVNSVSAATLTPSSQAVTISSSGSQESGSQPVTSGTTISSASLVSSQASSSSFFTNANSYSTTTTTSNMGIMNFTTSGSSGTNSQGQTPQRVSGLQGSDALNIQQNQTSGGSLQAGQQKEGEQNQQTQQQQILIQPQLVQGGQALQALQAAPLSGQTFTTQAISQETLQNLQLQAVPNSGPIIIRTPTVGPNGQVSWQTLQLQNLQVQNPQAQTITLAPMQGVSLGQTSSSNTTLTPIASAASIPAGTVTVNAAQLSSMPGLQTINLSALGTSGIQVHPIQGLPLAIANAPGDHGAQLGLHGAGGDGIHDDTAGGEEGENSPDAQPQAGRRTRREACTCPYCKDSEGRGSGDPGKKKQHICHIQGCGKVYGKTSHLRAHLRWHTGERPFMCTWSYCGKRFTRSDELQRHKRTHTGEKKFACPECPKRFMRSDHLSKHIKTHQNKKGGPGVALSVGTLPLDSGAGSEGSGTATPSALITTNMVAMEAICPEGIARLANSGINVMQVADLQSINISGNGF
Outline: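 HepG2 cells transiently transfected with multiple reporter transcription units driven by cis-regulatory elements; Sp1-responsive reporter mRNA measured 24 h after dosing by RT-PCR and capillary electrophoresis fluorescence, fitted bidirectionally against DMSO baseline.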

[6] = ATG_SREBP_CIS: Attagene CIS-FACTORIAL HepG2 Assay for human Sterol Regulatory Element Binding (SREBP) (AID 2282962); settings: HepG2 Attagene cis-factorial SREBP reporter, mRNA; actives raise or lower the signal
Outline: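 Twenty-four hours after chemical dosing of transfected HepG2 cultures, reporter RNA was converted to cDNA, amplified, end-labelled with 6-FAM and resolved by capillary electrophoresis. Responses were fitted relative to DMSO.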

[7] = target: Signal transducer and activator of transcription 3 (Homo sapiens) (UniProt P40763); assay: ATG_STAT3_CIS: Attagene CIS-FACTORIAL HepG2 Assay for human Signal Transducer and Activator of Transcription 3 (STAT3) (AID 2282963); settings: HepG2, Attagene cis-factorial STAT3 reporter transcription; actives raise or lower the signal
Chain of Signal transducer and activator of transcription 3 (Homo sapiens) (P40763 whole entry, looked up): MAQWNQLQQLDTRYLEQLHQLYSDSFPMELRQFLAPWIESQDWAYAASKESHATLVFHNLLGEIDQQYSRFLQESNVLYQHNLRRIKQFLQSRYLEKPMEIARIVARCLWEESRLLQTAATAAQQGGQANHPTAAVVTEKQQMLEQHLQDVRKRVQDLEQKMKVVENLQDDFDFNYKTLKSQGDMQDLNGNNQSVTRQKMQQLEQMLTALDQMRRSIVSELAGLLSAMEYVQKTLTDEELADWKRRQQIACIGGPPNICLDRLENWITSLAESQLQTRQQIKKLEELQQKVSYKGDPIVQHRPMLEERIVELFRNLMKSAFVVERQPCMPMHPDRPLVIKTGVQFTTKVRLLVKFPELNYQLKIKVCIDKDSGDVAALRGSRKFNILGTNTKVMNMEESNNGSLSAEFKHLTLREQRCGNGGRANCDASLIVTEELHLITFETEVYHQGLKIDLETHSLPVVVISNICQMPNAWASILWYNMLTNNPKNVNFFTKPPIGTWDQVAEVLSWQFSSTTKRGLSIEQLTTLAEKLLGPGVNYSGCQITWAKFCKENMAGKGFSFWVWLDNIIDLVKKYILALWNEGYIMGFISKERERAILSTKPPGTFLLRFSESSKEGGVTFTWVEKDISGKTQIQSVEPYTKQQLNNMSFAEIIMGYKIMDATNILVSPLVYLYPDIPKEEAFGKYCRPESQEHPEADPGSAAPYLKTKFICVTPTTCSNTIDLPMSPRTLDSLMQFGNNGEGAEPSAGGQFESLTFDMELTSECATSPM
Outline: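 Transcript-level reporter assay. HepG2 transient MRTU transfection, 24 h exposure, fluorescence detection after RT-PCR and CE; DMSO baseline.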

[8] = ATG_TA_CIS: Attagene CIS-FACTORIAL HepG2 Assay for human TA Basal Promoter (AID 2282964); settings: HepG2 Attagene CIS-factorial TA basal promoter reporter; actives raise or lower the signal
Outline: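 HepG2 cells transiently transfected with multiplexed cis-promoter reporter units, dosed 24 h. Reporter mRNA measured by RT-PCR, 6-FAM labelling, HpaI digestion and capillary electrophoresis; bidirectional fit versus DMSO baseline, serving as background control.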

[9] = ATG_TCF_b_cat_CIS: Attagene CIS-FACTORIAL HepG2 Assay for human T-Cell-Factor with beta-catenin (TCF/b-cat) (AID 2282965); settings: HepG2 TCF/beta-catenin cis-reporter transcription, actives raise or lower the signal
Outline: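 Using capillary electrophoresis as the read-out, labelled reporter cDNA fragments from transiently transfected HepG2 were sized and quantified. Exposure lasted 24 hours; activity in either direction was referenced to DMSO.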

[10] = ATG_TAL_CIS: Attagene CIS-FACTORIAL HepG2 Assay for human TAL Basal Promoter (AID 2282966); settings: HepG2 Attagene cis-factorial TAL promoter reporter; actives raise or lower the signal;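 also: background control endpoint measuring basal TAL promoter reporter mRNA not a specific factor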
Outline: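 Fluorescence of labelled reporter cDNA fragments, resolved by capillary electrophoresis, gave the readout. Human HepG2 liver cells carried transiently transfected cis-element reporter units and were treated for 24 hours; activity was fitted bidirectionally against DMSO.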

Compound	AC50 [1]	outcome [2]	outcome [3]	outcome [4]	outcome [5]	outcome [6]	outcome [7]	outcome [8]	outcome [9]	outcome [10]	outcome [1]	AC50 [2]	AC50 [3]	AC50 [9]	AC50 [4]
CC(C)(c1ccc(Oc2ccc(N)cc2)cc1)c1ccc(Oc2ccc(N)cc2)cc1	2.01 µM (active)	inactive	inactive	inactive	inactive	inactive	inactive	inactive	inactive	inactive					
CC(C)C=O	61.9 µM (active) and 34.9 µM (active)	inactive	inactive	inactive	inactive	inactive	inactive	inactive	inactive	inactive					
CC(=O)Nc1ccc(S(N)(=O)=O)cc1		inactive	inactive	inactive	inactive	inactive	inactive	inactive	inactive	inactive	inactive				
O=P(O)(O)CCC(F)(F)C(F)(F)C(F)(F)C(F)(F)C(F)(F)C(F)(F)F		inactive	inactive	inactive	inactive	inactive	inactive	inactive	inactive	inactive	inactive				
CCCC=O		inactive	inactive	inactive	inactive	inactive	inactive	inactive	inactive	inactive	inactive				
O=C(Nc1ccc(Cl)c(Cl)c1)c1cc(Cl)cc(Cl)c1O	1.49 µM (active)			inactive	inactive	inactive	inactive	inactive		inactive		0.648 µM (active)	0.903 µM (active)	33.4 µM (active)	
Clc1ccc2c(Cl)ccnc2c1			inactive	inactive	inactive	inactive	inactive	inactive	inactive	inactive	inactive	41.2 µM (active)			
O=C(O)CCC(F)(F)C(F)(F)C(F)(F)C(F)(F)C(F)(F)C(F)(F)F		inactive	inactive	inactive	inactive	inactive	inactive	inactive	inactive	inactive	inactive				
COCC1CCC(CO)CC1 (stereo unspecified)		inactive	inactive	inactive	inactive	inactive	inactive	inactive	inactive	inactive	inactive				
C=CC(=C)CC/C=C(\C)CCC=C(C)C	3.39 µM (active)	inactive	inactive	inactive	inactive	inactive	inactive	inactive	inactive	inactive					
Cc1cc(C(=C2C=CC(=Nc3ccc(S(=O)(=O)O)cc3)C=C2)c2ccc(Nc3ccc(S(=O)(=O)O)cc3)cc2)cc(S(=O)(=O)O)c1N		inactive	inactive	inactive	inactive	inactive	inactive	inactive	inactive	inactive	inactive				
COC(=O)C(F)(F)C(F)(F)C(F)(F)F		inactive	inactive	inactive	inactive	inactive	inactive	inactive	inactive	inactive	inactive				
FC(F)(F)C(F)(F)C(F)(F)C(F)(F)I		inactive	inactive	inactive	inactive	inactive	inactive	inactive	inactive	inactive	inactive				
CCCCCCC(C)(C)C(=O)O	27.4 µM (active)		inactive	inactive	inactive	inactive	inactive	inactive	inactive	inactive		55.5 µM (active)			
NNc1nc(-c2ccc([N+](=O)[O-])cc2)cs1		inactive	inactive	inactive	inactive	inactive	inactive	inactive	inactive	inactive	inactive				
CCCCN(C)C	26.9 µM (active)	inactive	inactive	inactive	inactive	inactive	inactive		inactive	inactive					
O=C(O)CCC(F)(F)C(F)(F)C(F)(F)C(F)(F)C(F)(F)F		inactive	inactive	inactive	inactive	inactive	inactive		inactive	inactive	inactive				
CC(C)(C)C1CCCCC1O (stereo unspecified)		inactive	inactive	inactive	inactive	inactive	inactive		inactive	inactive	inactive				
CCO[Si](C)(C)OCC		inactive	inactive	inactive	inactive	inactive	inactive		inactive	inactive	inactive				
O=C(O)c1cccc(C(=O)O)n1		inactive	inactive	inactive	inactive	inactive	inactive	inactive	inactive	inactive	inactive				
C[C@]12CC[C@@H]3c4ccc(O)cc4CC[C@H]3[C@@H]1CC[C@@H]2OC(=O)CCC1CCCC1	3.89 µM (active)		inactive		inactive	inactive	inactive	inactive	inactive	inactive		100 µM (active)			163 µM (active)
